Tau fluor counter = counter-screen for tau fibril formation inhibitors | tau K18 P301L Alexa594 fluorescence, heparin fibrillization | Potency, µM (top dose mostly 57.7 µM) | 280,000 compounds, 0.93% hits; note: nearly all actives have a fitted effect of over 55% in size
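Human K18 P301L tau (15 uM unlabeled plus 0.24 uM Alexa 594-labeled, final) in 100 mM sodium acetate pH 7 was mixed with compound and 20 uM heparin and incubated 6 hr at 37 C.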
Coupling enz = counter-screen for Giardia aldolase inhibitors: coupling enzyme system; coupling enzyme system counterscreen, AmpLite Red fluorescence; activity change, negative = inhibition, % at 58.2 µM, hits read low; 290,000 compounds, 0.67% hits; AID 2472; in the data active = activity change below about -30%
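Final compound at 57.5 uM, incubated 10 min at RT with coupling enzyme reagent (glyceraldehyde-3-phosphate), then 20 min with substrate and AmpLite Red detection. Fluorescence read at 525/598 nm; tests interference with the coupling assay, not aldolase inhibition.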
Tau fibril FP = blocks human tau fibril formation measured by polarization; P10636; K18 P301L tau heparin fibrillization, Alexa594 FP, 6 h; Potency, µM (series often up to 57.7 µM), most hits filed as inhibitors; 280,000 compounds, 0.39% hits; note: nearly all actives have a fitted effect of over 55% in size
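Human K18 P301L fragment (15 uM unlabeled plus 0.24 uM Alexa 594-labeled) in 100 mM sodium acetate pH 7 with compound, aggregation induced by 20 uM heparin for 6 hr at 37 C. ThT (30 uM) added for 1 hr, then Alexa 594 FP read.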
Tau ThT inhib = inhibitors of human tau fibril formation, thioflavin T binding. recombinant tau K18 P301L (four-repeat tau fragment), heparin-induced fibrillization, ThT fluorescence. Potency, µM (titrated, usually from 57.4 µM), actives largely listed as inhibitors. 270,000 compounds, 2.1% hits; note: nearly all actives have a fitted effect of over 55% in size
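Heparin-induced fibrillization of the P301L-mutant K18 repeat-domain fragment of human tau was followed by ThT binding in quantitative high-throughput format.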
USP1 inh = USP1/UAF1 (human) deubiquitinase inhibition. O94782. recombinant USP1/UAF1, Ub-Rhodamine cleavage fluorescence. Potency, µM (titrated, usually from 57.1 µM), most hits filed as inhibitors. 390,000 compounds, 0.23% hits; note: nearly all actives have a fitted effect of over 60% in size
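Step one: compound is pinned into 1nM USP1/UAF1 in HEPES pH 7.8 buffer with TCEP. Step two: 15 min room-temperature incubation. Step three: Ub-Rho (150nM final) starts cleavage, tracked by fluorescence over six one-minute reads.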
Of the large screens only hits and unclear results are named; the others gave an inactive call; [ ] = another dose, or the depositor's remark. The list is not random: actives were taken first. Their share in the collection is about 2.3%. Unless noted, calls come from the whole dose curve; as a rule, active = well fitted curve in the direction sought with a large enough effect; inconclusive = small, poorly fitted or top-dose-only effect, or another doubt; inactive = no such curve, though single readings can be large; an effect the other way counts as inactive or inconclusive.

Cc1[nH]nc2c1C(c1ccco1)C(C#N)=C(N)O2 (centres undefined)	none
N#C/C(=C\c1ccc(N2CCOCC2)o1)C(=O)NCCc1ccccc1	Tau ThT inhib 8.9µM, USP1 inh inconclusive
CC(=O)c1cccc(NC(=O)C(C)OC(=O)c2cc(=O)[nH]c3ccccc23)c1 (centres undefined)	none (no result: Tau fluor counter, Coupling enz, Tau fibril FP, Tau ThT inhib)
Cc1ccc2[nH]cc(/C=C/c3cc[n+](C)cc3)c2c1	USP1 inh 28µM (no result: Tau fluor counter, Tau fibril FP, Tau ThT inhib)
C=CC(C)(C)c1[nH]c2ccccc2c1C1=C(O)C(=O)C(c2c[nH]c3c(CC=C(C)C)cccc23)=C(O)C1=O	Tau fluor counter 15.8µM[quencher], Tau fibril FP inconclusive, Tau ThT inhib 14.1µM (no result: USP1 inh)
CCC(C)Nc1nc(-c2cccc(OC)c2O)nc2ccccc12 (centres undefined)	Tau fluor counter 16µM[quencher], Tau fibril FP inconclusive, Tau ThT inhib inconclusive, USP1 inh inconclusive
CC(C)=CCCC1(C)C=Cc2c(c(C)cc3c2[nH]c2ccccc23)O1 (centres undefined)	Tau fluor counter 8.9µM[quencher], Tau ThT inhib inconclusive (no result: USP1 inh)
COC(=O)N=Nc1c(O)[nH]c2ccc(Br)cc12	Tau ThT inhib inconclusive
O=C(NCC1CC1)c1ccc(Nc2nc3ccc(Br)cc3[nH]2)cc1	Tau fluor counter 13µM[quencher], Tau fibril FP inconclusive, Tau ThT inhib inconclusive
COc1ccc(C(=O)/C=C/Nc2ccc([N+](=O)[O-])cc2)cc1	Tau ThT inhib inconclusive
CCCCCCCCCCCCCCCCOCC(CO)OC(C)=O (centres undefined)	none (no result: USP1 inh)
O=C(c1ccco1)[C@@H]1[C@@H]2C(=O)N(c3ccc(Br)cc3)C(=O)[C@@H]2C2c3ccccc3C=CN21 (some centres undefined)	Coupling enz -40, Tau ThT inhib 20µM, USP1 inh 16µM
O=S(=O)(c1ccc(Cl)cc1)c1snnc1-c1ccccc1	Tau ThT inhib inconclusive
O=[N+]([O-])c1cc(-c2ccc(/C=N/c3nc4ccccn4c3-c3ccco3)o2)ccc1Cl	Tau fluor counter 25µM[quencher], Tau fibril FP inconclusive, Tau ThT inhib 11µM, USP1 inh inconclusive
CCNS(=O)(=O)c1ccc(NC(=O)Nc2ccc3c(c2)OCO3)cc1	none (no result: Tau fluor counter, Tau fibril FP, Tau ThT inhib)
CN1CCN(C(=S)c2ccc(-c3cccc(Cl)c3Cl)o2)CC1	Tau ThT inhib 14.1µM
Cc1ccc2cc(C#N)c(NCCCNC(=O)C3CCCO3)nc2c1 (centres undefined)	Coupling enz -35.3
CC1Oc2ccccc2C=C1/C=C1/SC(N2CCOCC2)=NC1=O (centres undefined)	Coupling enz -44, Tau ThT inhib inconclusive
COc1ccc(C)cc1NC(=O)C(NS(=O)(=O)c1cccc2nsnc12)c1ccccc1 (centres undefined)	Tau fluor counter inconclusive (no result: Coupling enz)
CCN(CC)c1ccc(NS(=O)(=O)c2cn(C)c(=O)n(C)c2=O)c(C)c1	none (no result: Tau fluor counter, Tau fibril FP, Tau ThT inhib)
CN(C(=S)Nc1ccc(SC(F)F)cc1)c1ccc(O)cc1	Tau fluor counter inconclusive, Coupling enz -34, Tau fibril FP inconclusive, Tau ThT inhib 2.5µM
COc1ccc(OC)c(CC2C(=O)Nc3ccc(Br)cc32)c1 (centres undefined)	none (no result: Coupling enz)
COc1ccc(C(=O)/C=C/c2cn(CC(O)CN(CC(C)C)CC(C)C)c3ccccc23)cc1OC (centres undefined)	Tau ThT inhib inconclusive (no result: Coupling enz, USP1 inh)
Cc1ccc2c(c1)N(C(=O)N1CCC(C(=O)NCc3ccco3)CC1)CC(C)O2 (centres undefined)	none (no result: Coupling enz)
COc1cccc(-c2ccc3c(c2)O[C@H](CN(C)C(=O)c2ccccc2F)[C@H](C)CN([C@H](C)CO)S3(=O)=O)c1	none (no result: Tau fluor counter, Coupling enz, Tau fibril FP, Tau ThT inhib)
CCCCc1cc2c(cn1)=C(OC(=O)c1cccs1)C(C)(OC(=O)CC)C(=O)C=2 (centres undefined)	none (no result: USP1 inh)
O=C(/C=C/Nc1ccccc1O)c1ccco1	Tau ThT inhib 13µM
COc1ccc(NC(=O)COc2ccc(N(C)S(=O)(=O)c3ccc(Cl)cc3)cc2)cc1OC	none (no result: Tau fluor counter, Coupling enz, Tau fibril FP, Tau ThT inhib)
N/C(=N\NC(=O)c1cccs1)c1cc2ccccc2oc1=O	Tau ThT inhib inconclusive

Source: PubChem
